Assay outcomes (PubChem)
This excerpt belongs to a sample that is enriched for hits.
Tg IFNy HTS = T. gondii growth inhibition under IFN-gamma; Toxoplasma gondii growth in IFN-gamma-treated host cells; hits give low values; activity change, negative = inhibition, % (test concentration not listed); 69,000 tested, 3.8% active; in the data active = activity change below about -70%, passing the limit was not always enough;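 also: host cells are HeLa cells infected with Toxoplasma gondii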
Starred values were filed as active, the others as inactive; i = inactive; ! = not active in a repeat.

SMILES | Tg IFNy HTS
O=C(c1ccoc1)N1CCC2OCCCC2(COc2cccnc2)C1 (stereo not drawn) | 112
CN(Cc1cccc(O)c1)S(=O)(=O)NCc1ccccc1 | 4
CN1CCN(CCOc2cc(OC3CCOCC3)c3c(Nc4c(Cl)ccc5c4OCO5)ncnc3c2)CC1 | 16
CC(=O)OC[C@H]1O[C@@H](Sc2cccc3cccnc23)[C@H](OC(C)=O)[C@@H](OC(C)=O)[C@H]1OC(C)=O | 4
CN1C(=O)c2cc(NC(=O)Cc3cccs3)ccc2OC[C@@H]2O[C@H](CC(=O)NCC3CCCCC3)CC[C@H]21 | -11
CS(=O)(=O)c1ccc(-c2cnc(N)c(C(=O)Nc3ccccc3)n2)cc1 | -86*
CCN(Cc1noc(CC(C)C)n1)C(=O)c1cnc2sc(C)c(C)n2c1=O | -15
CCCCCCSc1nsc(NC(C)=O)n1 | 55
CC1CCN(S(=O)(=O)c2ccc3c(ccc(=O)n3CC(=O)NCc3ccc(Cl)cc3)c2)CC1 | -64
Cc1[nH]cnc1-c1nccn1CC(c1cccnc1)N1CCOCC1 (stereo not drawn) | 6
Cc1cccc(-c2nc(CCNC(=O)c3ccco3)cs2)c1 | 497
COc1ccc(C(=O)NCCc2sc(-c3ccc(Cl)cc3)nc2C)cc1 | -76*
CC1CCN(S(=O)(=O)c2ccc3c(ccc(=O)n3CC(=O)NC(C)C)c2)CC1 | 1
CCOC(=O)c1nc(Nc2ccc(F)c(Cl)c2)c2ccccc2n1 | -51
O=C(NCc1ccccc1)c1c(O)c2cccnc2n(-c2ccccc2)c1=O | 5
NC(=O)c1cccc(CC2CCN(C(=O)CCCn3cccn3)C2)c1 (stereo not drawn) | 13
COc1cccc(NC(=O)N2CCC3(CC2)[C@@H]2CN(C(C)=O)C[C@H]2C(=O)N3C)c1 | 235
CC1=C(C(=O)NCc2ccc(C)cc2)C2(CCN(S(=O)(=O)c3cccs3)CC2)OC1=O | 12
NC(=S)N/N=C/c1ncccc1N | -80*
COc1ccc(CC(=O)N2CCC3(CC2)CC(OC)C3)cc1 | i
Cc1ccsc1-c1nc(COc2ccc(-n3cncn3)cc2)c(C)o1 | -5
CN(Cc1ccccc1)C1(C(=O)NCCN2CCNC2=O)Cc2ccccc2C1 | -1
CCCCCCCCCCCCCCCC(=O)OC[C@H](NC(=O)C(Cl)Cl)[C@H](O)c1ccc([N+](=O)[O-])cc1 | 20
COc1ncc(C(=O)NC(Cc2ccccc2)c2ccc3c(c2)OCCO3)cn1 (stereo not drawn) | 67
CC1c2snnc2-c2cc(Cl)ccc2S1(=O)=O (stereo not drawn) | -103*
SMILES | Tg IFNy HTS
CC[N+](CC)(CC)CCC(O)(c1ccccc1)C1CCCCC1 (stereo not drawn) | 22
CCC(=O)Nc1cccc(Oc2nc(Nc3ccc(N4CCN(C)CC4)cc3OC)ncc2Cl)c1 | -19
O=C1OC(=O)C2C3CCC(O3)C12 (stereo not drawn) | -75*
Cc1noc(C)c1C(=O)NCc1ccc(-c2csnn2)cc1 | 18
COCCN(C)C(=O)c1cc2c(s1)CCN2C(=O)c1cccnc1 | -36
COc1cccc(C(=O)N2CCc3c([nH]c4ccccc34)C2c2ccc(C)cc2)c1 (stereo not drawn) | -126*
CCOC(=O)c1ccccc1NC(=O)N1CCN2CCN(C)C(=O)C2C1 (stereo not drawn) | 0
CCOc1c2ccccc2nc2ccccc12 | -123*
Cn1cccc1C(=O)N1CCCn2nnc(COCC3CC3)c2C1 | 11
O=C(NC(=S)Nc1ccc(S(=O)(=O)N2CCOCC2)cc1)c1cccs1 | 7
Cc1cnn(Cc2nc(-c3ccc(NC(=O)c4c(F)cccc4F)cc3)oc2C)c1 | -68
O=C(COc1ccccc1C(=O)NCC1CCCO1)NC12CC3CC(CC(C3)C1)C2 (stereo not drawn) | -55
COc1cccc(CN2CCOCC2c2csc(C)n2)c1 (stereo not drawn) | -26
CCCNC(=O)c1ccccc1-c1cccc(C(C)=O)c1 | 3
COc1ccc2c(c1)C(C(=O)NCc1cnn3ccccc13)CC(=O)N2 (stereo not drawn) | -7
COc1ccc(-c2nc(NCCC3=CCCCC3)c3ccccc3n2)cc1 | -66
Cc1ccc(S(=O)(=O)N(C)c2cncc(C(=O)Nc3ccccc3Br)c2)cc1 | 11
COc1ncccc1NC(=O)c1cc(-c2cnc(N3CCCC3)nc2)cn1CC1CC1 | -45
CC(C)CC(=O)Nc1ccc2oc(-c3ccncc3)nc2c1 | 99
COc1ccc(OC)c2c(C)cc(N3Cc4cnn(CCO)c4C3)nc12 | -12
CC(=O)Nc1cccc(-c2cc(C(F)(F)F)cc3[nH]cnc23)c1 | -77*
C[C@H]1CN([C@@H](C)CO)S(=O)(=O)c2ccc(C#CC(C)(C)O)cc2O[C@H]1CN(C)Cc1ccc(F)cc1 | -32
CC1=CC[C@@H]2CN(C(=O)Cc3cc(C)no3)C[C@@H]2C1 | 12
Cc1noc(C)c1CN1CCC2(CC(=O)N(c3ccc(F)cc3)C2)C1 (stereo not drawn) | 7
CCNC(=O)[C@H]1CC[C@@](C)(C(=O)NCCC(=O)O)C1(C)C | -2
SMILES | Tg IFNy HTS
O=C(NC1CCSC1=O)c1sc2ccccc2c1Cl (stereo not drawn) | 29
CN1CCN(CCCN2c3ccccc3Sc3ccc(Cl)cc32)CC1 | 2
O=c1ccc2cc(S(=O)(=O)N3CCN(CCOc4ccc(Cl)cc4)CC3)ccc2[nH]1 | 56
O=C(c1cc2cccnc2n(Cc2ccccc2F)c1=O)N1CCN(c2ccc(F)cc2)CC1 | -83*
Cc1ccc(C)c(-c2coc(-c3ccc(NC(=O)Nc4ccccc4F)cc3)n2)c1 | -35
CC(C)c1ccc(NC(=O)Cn2ncc3c(N4CCN(c5ccccn5)CC4)ncnc32)cc1 | -43
CC(=O)NCCNC(=O)CC1Nc2c3ccccc3nc(=S)n2C1=O (stereo not drawn) | 20
CC(=O)Nc1ccc(NC(=O)Cn2c(=O)ccc3cc(S(=O)(=O)N4CCC(C)CC4)ccc32)cc1 | 63
COc1ccc(C2(C(=O)N3CCC(n4nc(-c5ccsc5)ccc4=O)CC3)CC2)cc1 | -95*
Cc1cc(C(=O)N2CCC(c3noc(-c4ccncc4)n3)CC2)cs1 | -15
COc1ccc(CNC(=O)Cn2c(=O)n(Cc3ccc(F)cc3)c(=O)c3ccccc32)cc1 | -73*
COCCN1C[C@H]2[C@H](OC)CCN(S(=O)(=O)c3cn(C)cn3)[C@H]2C1 | 5
COc1cc2nc(N3CCCN(C)CC3)nc(NC3CCN(Cc4ccccc4)CC3)c2cc1OC | -88*
O=C(c1ccccc1)N1CCC(NCCN2CCc3ccccc32)CC1 | -12
CCc1csc(CNC2CCN(CC(C)C)CC2)n1 | 0
CN1C(=O)c2cc(NC(=O)c3ccc(C(F)(F)F)cc3)ccc2OC[C@H]2O[C@@H](CC(=O)NCc3ccc4c(c3)OCO4)CC[C@H]21 | -28
Clc1ccc(CSc2nnc(-c3c[nH]c4ccccc34)o2)cc1 | -58
Cc1cc(C)n(CC(O)CN(Cc2ccco2)Cc2cccc3ncccc23)n1 (stereo not drawn) | 8
CCCn1nccc1C(=O)NC[C@@H]1CCNC[C@H]1O | 8
CO[C@@H]1CN(C)C(=O)c2cc(NC(=O)C3CCCCC3)ccc2OC[C@H](C)N(Cc2cccnc2)C[C@H]1C | 27
O=S(=O)(NCCc1csc(-c2cccc(F)c2)n1)c1ccccc1 | -57
CCOC(=O)c1c(NC(=O)Nc2ccc(C)cc2)sc2c1CCN(C(=O)OCC)C2 | -97*
COc1ccc(OC)c(CNc2nc(-c3nnc(-c4ccc(C)cc4)o3)nc3ccccc23)c1 | -42
CN(C)C(=O)CC1CC2(CCN(C(=O)COc3ccccc3)CC2)Oc2ccccc21 (stereo not drawn) | 92
N#Cc1ccc(-c2ccc([C@@H]3[C@@H]4CN(S(=O)(=O)Cc5ccccc5)C[C@H]3N4)cc2)cc1 | -71*
COc1cc2ncnc(Nc3ccc(O)c(Br)c3)c2cc1OC | -74*
